Data on five compounds can be found in PubChem BioAssay.

The source made the active and inactive calls.

The nature of test [1]: small molecules captured by biotinylated probe aFSTL3 – biochemical, small-molecule microarray, fluorescence 635/667, stem cell growth factor project, primary screen (AID 1064).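 Note: measures binding of the biotinylated anti-FSTL3 antibody to printed compounds.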 The note with it: higher = more signal.
The nature of test [2]: binders from COS7 lysate, DM2A8 probe, primary screen, torsin A project, cell lysate, small-molecule microarray, fluorescence 635/667 (AID 1065). The note with it: higher = more signal, COS7 lysate expressing mutant human TOR1A.
The nature of test [3]: small molecules captured by biotinylated probe aFGF2 – biochemical, small-molecule microarray, fluorescence 635/667, stem cell growth factor project, primary screen (AID 1067).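 Note: measures binding of biotinylated aFGF2 protein to printed compounds on slides; z-score merges feature fluorescence and signal-to-noise across triplicate slides.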 Particulars: higher = more signal.
A short description of test [4]: small molecules captured by biotinylated probe aFGF10 – biochemical, small-molecule microarray, fluorescence 635/667, stem cell growth factor project, primary screen (AID 1071).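 Note: score merges 667 nm spot intensity and signal to noise from triplicate slides.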 Particulars: higher = more signal.
Test [5] concerns the target Neurogenic locus notch homolog protein 2 (Homo sapiens) (UniProt Q04721). The experiment in a line: small molecules binding Notch2 protein – biochemical, small-molecule microarray, 635 nm fluorescence, stem cell growth factors, primary screen (AID 1073). The note with it: higher = more signal.
In test [6] the target is Pro-neuregulin-1, membrane-bound isoform (Homo sapiens) (UniProt Q02297). Briefly: small molecules binding neuregulin-1 protein – biochemical, small-molecule microarray, fluorescence 635/667, psychiatric disease protein project, primary screen (AID 1075).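 Note: score combines 667 nm spot fluorescence with signal to noise.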 The note with it: NRG1 binding, 635 nm fluorescence, higher = more signal.
Test [7] deals with Neuregulin-1 EGF-like domain. The experiment in a line: small molecules binding NRG1 EGF domain – biochemical, small-molecule microarray, 635 nm fluorescence, primary screen (AID 1081).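 Note: binding of the protein to compounds printed on small-molecule microarray slides.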 The note with it: higher = more signal.
The nature of test [8]: FRG1 expression reporter modulators in myotubes – cell-based, C2C12 myotubes, firefly/Renilla luciferase, luminescence, FRG1 inhibition for FSHD, primary screen (AID 1084). The note with it: FRG1 promoter luciferase, higher = more signal, called active from +8 up or from −8 down.
Test [9] can be described thus: small molecules captured by biotinylated probe aFST – biochemical, small-molecule microarray, fluorescence 635/667, stem cell growth factor project, primary screen (AID 1086).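 Note: score merges 667 nm fluorescence with signal-to-noise of each printed compound spot.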 Particulars: higher = more signal.
The nature of test [10]: binders of probe aHhip on microarray, primary screen, stem cell growth factor project, biochemical, small-molecule microarray, fluorescence 635/667 (AID 1087).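 Note: score merges spot fluorescence at 667nm with spot signal to noise ratio.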 Particulars: higher = more signal.
In test [11] the test system is PRMT1 (protein arginine N-methyltransferase 1). The experiment in a line: small molecules binding arginine methyltransferase PRMT1 – biochemical, small-molecule microarray, 635 nm fluorescence, primary screen (AID 1088).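 Note: binding of Prmt1 protein to compounds spotted on small-molecule microarray slides.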 The note with it: higher = more signal.
Test [12] in a line: growth effects on S. cerevisiae YJM789 – YJM789 clinical isolate, OD600, 24 h, basal, primary screen (AID 1089).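 Note: growth of clinical yeast isolate S. cerevisiae YJM 789 seeded 1000 cells per well; test concentration not given here.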 The note with it: higher = more signal, called active from +8 up or from −8 down.
A short description of test [13]: S. pombe growth modifiers, basal conditions – strain 972, OD600, 24 h, no modulator, primary screen (AID 1090).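 Note: basal condition with compound alone and no growth modifier present; test concentration not given here.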 Particulars: S. pombe 972 growth, higher = more signal, called active from +8 up or from −8 down.
The nature of test [14]: budding yeast growth modifiers under rapamycin – strain BY4716, OD600, 96 h, primary screen (AID 1091). Note: test concentration not given here. Particulars: S. cerevisiae BY4716 + rapamycin, higher = more signal, called active from +8 up or from −8 down.
Test [15] concerns the target Torsin-1A-interacting protein 2 (Homo sapiens) (UniProt Q8NFQ8). The experiment in a line: small molecules binding lysate-expressed LULL1 – cell lysate, human LULL1 lysate, 635/667 nm fluorescence, primary screen (AID 1092).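 Note: probe is lysate of COS7 cells overexpressing human LULL1; score merges per-feature 667 nm fluorescence with signal-to-noise.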 The note with it: small-molecule microarray, hLULL1 lysate binding, 635 nm fluorescence; higher = more signal.
The nature of test [16]: optical density change of DRC41 E. coli – strain DRC41, OD650, 24 h, E. coli filamentation project, primary screen (AID 1093).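 Note: MC1000 strain lacking acrAB efflux and sulA so SOS filamentation is blocked; test concentration not given here.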 The note with it: E. coli DRC41 growth, higher = more signal, called active from +8 up or from −8 down.
Test [17] is described as follows: probe aLefty2 binding to arrayed compounds – biochemical, biotinylated probe, 635/667 nm fluorescence, primary screen (AID 1094).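 Note: score merges spot fluorescence near 667 nm with spot signal-to-noise ratio.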 The note with it: small-molecule microarray, higher = more signal.
Test [18] deals with Noggin (protein binding on small-molecule microarray). The experiment in a line: small molecules binding Noggin protein – biochemical, 635/667 nm fluorescence, primary screen (AID 1095).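 Note: score merges 667 nm feature fluorescence with signal to noise over triplicate slides.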 The note with it: 635 nm fluorescence, higher = more signal.
Test [19] concerns the target Neurogenic locus notch homolog protein 3 (Homo sapiens) (UniProt Q9UM47). Briefly: small molecules binding NOTCH3 protein – biochemical, 635/667 nm fluorescence, primary screen (AID 1096). Particulars: small-molecule microarray, 635 nm fluorescence, higher = more signal.
Test [20] is described as follows: probe aEGFR binding to arrayed compounds – biochemical, biotinylated probe, 635/667 nm fluorescence, primary screen (AID 1097).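 Note: probe is a biotinylated anti-EGFR antibody binding compounds printed on slides; score combines fluorescence near 667 nm and signal to noise of each spot.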 Particulars: small-molecule microarray, higher = more signal.

Chain of Torsin-1A-interacting protein 2 (Homo sapiens) (Q8NFQ8 whole entry, looked up): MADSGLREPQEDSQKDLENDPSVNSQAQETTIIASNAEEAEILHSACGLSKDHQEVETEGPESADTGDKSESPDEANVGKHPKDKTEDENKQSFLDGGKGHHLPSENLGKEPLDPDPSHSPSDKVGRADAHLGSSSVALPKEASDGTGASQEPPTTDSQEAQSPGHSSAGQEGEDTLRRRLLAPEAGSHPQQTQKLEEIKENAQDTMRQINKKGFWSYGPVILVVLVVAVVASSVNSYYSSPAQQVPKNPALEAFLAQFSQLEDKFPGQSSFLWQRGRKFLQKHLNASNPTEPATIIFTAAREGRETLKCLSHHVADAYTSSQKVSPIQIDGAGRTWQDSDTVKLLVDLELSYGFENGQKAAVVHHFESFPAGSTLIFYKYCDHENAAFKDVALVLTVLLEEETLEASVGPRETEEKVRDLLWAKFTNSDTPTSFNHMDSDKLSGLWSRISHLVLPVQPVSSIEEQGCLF
Chain of Pro-neuregulin-1, membrane-bound isoform (Homo sapiens) (Q02297 whole entry, looked up, the tested form may be a part, canonical isoform): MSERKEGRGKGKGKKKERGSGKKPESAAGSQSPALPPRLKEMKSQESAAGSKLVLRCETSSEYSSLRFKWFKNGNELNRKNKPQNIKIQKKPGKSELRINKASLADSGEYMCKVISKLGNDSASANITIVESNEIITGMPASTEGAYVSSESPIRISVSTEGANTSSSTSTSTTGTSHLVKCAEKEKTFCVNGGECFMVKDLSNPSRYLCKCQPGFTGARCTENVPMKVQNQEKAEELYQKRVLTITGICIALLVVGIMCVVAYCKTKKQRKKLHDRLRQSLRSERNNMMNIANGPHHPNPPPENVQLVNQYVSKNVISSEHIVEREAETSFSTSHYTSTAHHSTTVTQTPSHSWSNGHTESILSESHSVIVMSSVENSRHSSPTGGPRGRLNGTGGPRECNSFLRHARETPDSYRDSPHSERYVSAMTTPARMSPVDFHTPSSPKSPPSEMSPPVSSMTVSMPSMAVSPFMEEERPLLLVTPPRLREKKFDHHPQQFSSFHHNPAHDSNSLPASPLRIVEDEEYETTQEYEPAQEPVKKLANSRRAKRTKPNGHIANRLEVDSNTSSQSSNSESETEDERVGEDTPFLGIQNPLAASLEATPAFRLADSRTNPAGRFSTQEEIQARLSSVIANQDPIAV
Chain of Neurogenic locus notch homolog protein 2 (Homo sapiens) (Q04721 whole entry, looked up, canonical isoform): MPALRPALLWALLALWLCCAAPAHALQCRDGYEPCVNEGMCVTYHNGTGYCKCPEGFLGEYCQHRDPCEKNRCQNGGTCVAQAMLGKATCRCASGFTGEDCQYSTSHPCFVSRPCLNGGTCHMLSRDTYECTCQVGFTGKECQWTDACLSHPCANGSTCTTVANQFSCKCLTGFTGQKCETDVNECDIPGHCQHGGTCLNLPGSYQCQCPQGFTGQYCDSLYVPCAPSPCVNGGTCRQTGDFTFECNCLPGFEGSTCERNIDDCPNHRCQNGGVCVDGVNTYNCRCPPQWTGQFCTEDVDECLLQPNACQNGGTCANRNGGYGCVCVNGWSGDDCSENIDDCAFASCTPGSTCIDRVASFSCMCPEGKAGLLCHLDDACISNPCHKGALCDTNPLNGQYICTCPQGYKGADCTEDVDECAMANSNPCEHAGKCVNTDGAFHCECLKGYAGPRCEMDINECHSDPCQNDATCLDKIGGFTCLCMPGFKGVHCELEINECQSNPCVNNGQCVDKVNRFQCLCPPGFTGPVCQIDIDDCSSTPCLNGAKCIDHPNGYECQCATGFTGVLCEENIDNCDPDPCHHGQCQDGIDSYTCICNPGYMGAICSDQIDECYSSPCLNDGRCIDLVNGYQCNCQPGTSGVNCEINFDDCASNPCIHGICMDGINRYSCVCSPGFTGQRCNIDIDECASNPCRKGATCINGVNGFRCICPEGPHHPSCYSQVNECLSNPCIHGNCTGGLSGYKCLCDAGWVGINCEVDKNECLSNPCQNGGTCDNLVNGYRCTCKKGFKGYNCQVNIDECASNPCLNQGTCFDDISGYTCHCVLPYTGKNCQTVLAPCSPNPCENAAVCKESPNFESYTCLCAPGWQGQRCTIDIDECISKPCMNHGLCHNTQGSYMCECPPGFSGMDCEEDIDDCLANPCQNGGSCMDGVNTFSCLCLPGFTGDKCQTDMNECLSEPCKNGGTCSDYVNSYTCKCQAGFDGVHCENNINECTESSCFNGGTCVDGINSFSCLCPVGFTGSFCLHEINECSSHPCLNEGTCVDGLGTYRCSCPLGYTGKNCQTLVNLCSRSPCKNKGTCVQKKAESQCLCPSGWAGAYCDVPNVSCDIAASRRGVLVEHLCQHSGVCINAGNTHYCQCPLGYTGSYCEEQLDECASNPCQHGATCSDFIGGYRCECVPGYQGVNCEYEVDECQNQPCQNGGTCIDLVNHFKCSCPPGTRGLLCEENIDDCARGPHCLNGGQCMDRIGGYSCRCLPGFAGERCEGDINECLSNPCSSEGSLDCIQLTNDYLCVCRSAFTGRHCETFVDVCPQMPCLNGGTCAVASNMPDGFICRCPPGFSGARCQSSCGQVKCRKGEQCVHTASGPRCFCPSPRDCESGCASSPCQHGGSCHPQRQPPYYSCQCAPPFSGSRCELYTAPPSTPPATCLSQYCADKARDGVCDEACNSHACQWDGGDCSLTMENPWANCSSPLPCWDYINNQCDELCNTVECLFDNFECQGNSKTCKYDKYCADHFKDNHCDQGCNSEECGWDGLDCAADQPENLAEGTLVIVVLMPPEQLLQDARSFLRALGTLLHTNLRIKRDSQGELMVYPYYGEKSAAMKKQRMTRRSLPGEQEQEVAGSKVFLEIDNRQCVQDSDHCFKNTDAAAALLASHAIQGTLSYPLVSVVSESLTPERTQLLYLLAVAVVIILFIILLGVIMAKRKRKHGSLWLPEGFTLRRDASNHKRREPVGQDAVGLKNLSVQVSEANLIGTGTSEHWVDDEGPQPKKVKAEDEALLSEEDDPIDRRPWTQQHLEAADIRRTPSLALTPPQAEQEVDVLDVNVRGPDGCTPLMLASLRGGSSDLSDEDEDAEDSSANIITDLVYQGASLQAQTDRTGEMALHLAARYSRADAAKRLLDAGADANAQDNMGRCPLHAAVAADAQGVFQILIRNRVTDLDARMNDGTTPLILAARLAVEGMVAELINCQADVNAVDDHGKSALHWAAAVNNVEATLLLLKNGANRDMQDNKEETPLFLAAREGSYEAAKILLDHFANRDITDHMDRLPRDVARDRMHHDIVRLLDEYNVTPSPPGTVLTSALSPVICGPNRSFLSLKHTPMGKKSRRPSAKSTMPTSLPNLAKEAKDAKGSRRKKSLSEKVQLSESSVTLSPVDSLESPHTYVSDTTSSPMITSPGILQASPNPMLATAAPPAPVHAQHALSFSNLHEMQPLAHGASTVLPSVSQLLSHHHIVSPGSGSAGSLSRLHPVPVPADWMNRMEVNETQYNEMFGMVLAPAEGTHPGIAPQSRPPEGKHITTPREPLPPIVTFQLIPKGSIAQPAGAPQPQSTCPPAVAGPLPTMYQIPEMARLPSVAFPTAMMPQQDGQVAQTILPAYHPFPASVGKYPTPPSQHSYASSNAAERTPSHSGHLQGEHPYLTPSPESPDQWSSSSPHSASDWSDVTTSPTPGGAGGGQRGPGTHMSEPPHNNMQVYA

For `C=CC[C@@H]1C=C[C@H](ON=C[C@@H](C)[C@H](OCc2ccccc2)C(C)C)[C@@H](CO)O1`, the composite z-score is -0.227 in test [1]; -0.14 in test [2]; 0.342 in test [3]; -0.433 in test [4]; -1.1 in test [5]; -0.241 in [6]. Moreover, the composite z-score in [7] was -0.255; in test [9], -0.0578; in [10] it was -0.0618; in test [11] it was 0.261; in test [15], 0.602; in test [17], -0.228. In addition, the composite z-score in test [18] was -0.244; in test [19], -0.0585; in test [20] it was -0.146. In addition, the z-score in [8] was 0.715 (inactive); in test [12], -1.46 (inactive); in test [13], -3.98 (inactive); in [14] it was -0.515 (inactive); in test [16], 0.15 (inactive).

With `CO[C@H]1COC(=O)CC=C[C@H](C)[C@@H](OC)COC(=O)[C@H](C)COC(=O)CC=C[C@@H]1C`, the composite z-score in test [1] is -0.687; in [2], 1.34; in [3] it was -0.223; in [4] it was -0.562; in [5] it was -0.407; in test [6] it was -0.785. Besides, the composite z-score is -0.142 in [7]; -0.176 in test [9]; 0.0722 in [10]; 0.765 in [11]; -0.344 in test [15]; -0.268 in test [17]. Further, the composite z-score is 1.76 in test [18], -0.292 in [19] and -0.0439 in [20]. In addition, the z-score in test [8] was -0.387 (inactive); in test [12], 0.395 (inactive); in test [13], -0.425 (inactive); in [14], 0.567 (inactive); in test [16], 0.683 (inactive).

For the compound `CCOC(=O)[C@H](CC(C)C)NC(=O)CCC1CC(OC(=O)NCc2cccc3ccccc23)CC2(CCCC(COC(=O)NCCC(C)C)O2)O1` (stereo not given in full), the composite z-score in test [1] was -0.403; in test [2], 0.141; in [3], -0.0547; in test [4], 0.176; in [5], 0.193; in [6] it was -0.0205. For the same compound, the composite z-score in test [7] is 0.602; in test [9], -0.128; in [10] it was 0.003; in test [11], 0.554; in test [15], 0.691; in test [17], -0.221. The composite z-score in [18] amounted to 0.543; in [19], 0.144; in test [20] it was 0.0031. For the same compound, the z-score in test [8] is 0.164 (inactive); in [12] it was -3.9 (inactive); in test [13] it was -2.7 (inactive); in test [14], -1.89 (inactive); in test [16] it was -0.77 (inactive).

Consider `O=c1n(-c2ccccc2)c(=O)n2n1CC[C@@H]1C(=NOCc3ccccc3)[C@H]3O[C@H]3[C@@H](O)[C@@H]12`, for which the composite z-score is -0.489 in test [1]; -0.285 in test [2]; -0.0494 in test [3]; 0.472 in [4]; -0.267 in test [5]; -0.0644 in test [6]. Further, the composite z-score is -0.338 in [7]; -0.0869 in test [9]; -0.284 in test [10]; -0.955 in test [11]; -0.0733 in test [15]; -0.274 in test [17]. Moreover, the figures for the composite z-score in [18], in test [19] and in [20] were -0.131, 0.116 and -0.0531, respectively. Besides, the z-score is -0.354 (inactive) in test [8]; -0.434 (inactive) in test [12]; -0.326 (inactive) in test [13]; -0.871 (inactive) in [14]; -0.619 (inactive) in test [16].

As for `CCCCC#C[C@@H]1C=C[C@H](Oc2ccc(C(=O)OC)cc2)[C@@H](COC(=O)OCC)O1`, the composite z-score was -0.367 in test [1]; 0.956 in [2]; -0.0874 in test [3]; 0.495 in [4]; 0.65 in test [5]; 0.338 in test [6]. Moreover, the composite z-score in test [7] is 0.733; in test [9], 0.153; in test [10], 0.178; in test [11], 0.888; in [15] it was 0.508; in test [17], -0.115. For the same compound, the composite z-score in test [18] was 0.198; in [19], 0.531; in test [20], -0.0051. The z-score in [8] was -2.03 (inactive); in test [12] it was 0.143 (inactive); in test [13], -19.5 (active); in test [14], -0.611 (inactive); in [16], 0.197 (inactive).
